# The full ranking holds about 8,300 sequences; the median of “log2 fold change of degron read counts, EGFP-low vs EGFP+ sorted cells (limma voom), compound-induced degradation” is about -1.1, and the highest 2% start at about 3.2. Only a selection was taken, and the highest values are over-represented in it overall.
# T1: CRBN, Q96SW2
# T1 chain: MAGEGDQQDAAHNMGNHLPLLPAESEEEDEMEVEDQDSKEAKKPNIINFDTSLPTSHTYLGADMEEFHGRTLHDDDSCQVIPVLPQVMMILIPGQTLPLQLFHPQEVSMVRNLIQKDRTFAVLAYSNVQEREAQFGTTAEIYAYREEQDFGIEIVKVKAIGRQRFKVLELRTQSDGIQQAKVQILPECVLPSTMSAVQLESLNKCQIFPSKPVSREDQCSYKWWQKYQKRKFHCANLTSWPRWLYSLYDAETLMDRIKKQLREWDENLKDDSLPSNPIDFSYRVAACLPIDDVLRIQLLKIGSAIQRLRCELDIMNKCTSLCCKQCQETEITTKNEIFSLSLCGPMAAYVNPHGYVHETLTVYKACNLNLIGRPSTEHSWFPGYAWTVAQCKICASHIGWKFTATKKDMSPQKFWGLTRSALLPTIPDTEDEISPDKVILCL
# Biological target: T1, CRBN, Q96SW2
# Test: log2 fold change of degron read counts, EGFP-low vs EGFP+ sorted cells (limma voom), compound-induced degradation; higher = more compound-induced degradation of the degron-EGFP fusion; degrons are variants of IKZF1/3 zinc finger 2; compound dose not given here
# Conditions: Jurkat, 18 h
# [1] = compound: compound 19 (5-tert-butyl-thalidomide)
# [2] = compound: compound 22 (5-morpholino-thalidomide)
# [3] = compound: compound 33 (diphenyl IMiD analogue)
# 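Also: pooled lentiviral library of zinc finger degron-EGFP fusions in mCherry-positive Jurkat cells, FACS-sorted after compound exposure, with degron abundance counted by next-generation sequencing.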
Sequence,log2 fold change of degron read counts [1],log2 fold change of degron read counts [2],log2 fold change of degron read counts [3],log2 fold change of degron read counts (compound: thalidomide)
"FWCNVCGAPFTQKGNLLRHIKL [46F_47W_49N_50V_52G_53A_54P_55F_67L_, Q9UKT9]",1.34,1.28,0.648,-0.594
"FNCNQCGRAFTQKGNLLRHIKL [46F_47N_49N_50Q_52G_53R_54A_55F_67L_, Q9UKT9]",-2.53,-3,-2.84,-2.82
"FLCNQCGRKFTQKGNLLRHIKL [46F_47L_49N_50Q_52G_53R_54K_55F_67L_, Q9UKT9]",-3.07,-2.98,-2.46,-1.94
"FTCEVCGADFTQKGNLLRHIKL [46F_47T_49E_50V_52G_53A_54D_55F_67L_, Q9UKT9]",-1.27,-0.646,-0.114,0.571
"FWCDVCGAFFTQKGNLLRHIKL [46F_47W_49D_50V_52G_53A_54F_55F_67L_, Q9UKT9]",0.953,1.36,-0.00384,-1.88
"FECNVCGAIFTQKGNLLRHIKL [46F_47E_49N_50V_52G_53A_54I_55F_67L_, Q9UKT9]",-2.34,-1.7,-0.347,0.492
"FVCEQCGAIFTQKGNLLRHIKL [46F_47V_49E_50Q_52G_53A_54I_55F_67L_, Q9UKT9]",-2.11,-2.38,-0.483,-1.05
"FHCPICGAKFTQKGNLLRHIKL [46F_47H_49P_50I_52G_53A_54K_55F_67L_, Q9UKT9]",2.6,2.09,-0.0644,0.674
"FWCPICGAKFTQKGNLLRHIKL [46F_47W_49P_50I_52G_53A_54K_55F_67L_, Q9UKT9]",2.94,3.43,1.1,0.827
"FRCPICGAKFTQKGNLLRHIKL [46F_47R_49P_50I_52G_53A_54K_55F_67L_, Q9UKT9]",-0.704,0.123,0.417,0.809
